{"source": "PubChem BioAssay AID540308", "about": "(The Scripps Research Institute Molecular Screening Center, 2011)", "note": "About 3,500 (0.97%) of roughly 360,000 compounds were called active. This excerpt belongs to a sample that is enriched for actives. Unmarked numbers belong to inactive results.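 How the source made its calls: active means activation above a per-plate cutoff, the mean activation of sample wells on that plate plus 3 SD (cut at about 8% in these data); inactive means the rest.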"}
{"target": "Melanocortin receptor 4 (Homo sapiens) (UniProt P32245)", "sequence (P32245 whole entry, looked up)": "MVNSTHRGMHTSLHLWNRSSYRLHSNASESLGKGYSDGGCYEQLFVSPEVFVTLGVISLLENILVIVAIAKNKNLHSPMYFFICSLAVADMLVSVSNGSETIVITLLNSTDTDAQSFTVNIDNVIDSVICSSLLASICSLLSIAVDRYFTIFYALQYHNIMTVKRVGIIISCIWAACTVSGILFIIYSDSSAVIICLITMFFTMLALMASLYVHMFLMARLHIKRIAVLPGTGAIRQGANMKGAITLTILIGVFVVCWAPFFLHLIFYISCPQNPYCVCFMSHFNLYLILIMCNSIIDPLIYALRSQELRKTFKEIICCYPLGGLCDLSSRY", "assay": "MC4R agonists recruiting beta-arrestin, primary screen, cell-based, luminescence, agonist arm of biased-ligand search (AID 540308)", "conditions": "U2OS MC4R beta-arrestin complementation, at 8.9 µM, active compounds read high, percent of melanotan II response, DMSO zero"}
{"smiles": "COc1ccc2ccccc2c1CNc1nnnn1C", "activation": "-2.85%"}
{"smiles": "CC1(C(=O)NS(=O)(=O)c2ccccc2Cl)CCN1C(=O)c1cccc(F)c1", "note": "(configuration not stated)", "activation": "-0.15%"}
{"smiles": "COc1cccc(NC(=S)NC(=O)c2c(Cl)c(C)nn2C)c1", "activation": "16.6% (active)"}
{"smiles": "COc1ccc(/C=C/C(=O)OCC(=O)NC2CCCCCC2)cc1OC", "activation": "0.56%"}
{"smiles": "Cc1ccccc1CN1CCC(C(=O)Nc2ccc(Oc3cccnc3)cc2)CC1", "activation": "-3.23%"}
{"smiles": "Cc1ccc(NC(=O)CCNS(=O)(=O)c2ccc3c(c2)oc(=O)n3C)cc1C", "activation": "-0.21%"}
{"smiles": "C#Cc1ccc(NC(=O)C2(C)CCN2C(=O)Cc2ccc(-c3ccccc3)cc2)cc1", "note": "(configuration not stated)", "activation": "0.34%"}
{"smiles": "Cc1nn(-c2ccccc2)c(NC(=O)c2cccs2)c(-c2ccc(Cl)cc2)c1=O", "activation": "-1.07%"}
{"smiles": "CSc1ccc(/C=N/NC(=O)c2cccc(Cl)c2)cc1", "activation": "1.13%"}
{"smiles": "Cc1cc(NC(=O)CSCC(=O)NC(C)c2ccccc2)no1", "note": "(configuration not stated)", "activation": "3.59%"}
{"smiles": "Cc1ccc(NC(=O)Nc2cc(-c3ccccc3)nn2C)cc1Cl", "activation": "-0.42%"}
{"smiles": "COc1cccc(-c2cc3nc(NCCOc4ccccc4Cl)n(C)c(=O)c3s2)c1", "activation": "2.56%"}
{"smiles": "COc1cccc(CNc2nc3cc(-c4csc5ccccc45)sc3c(=O)n2C)c1", "activation": "6.53%"}
{"smiles": "CSc1ccc(S(=O)(=O)NCc2ccc(Cl)cc2)cc1", "activation": "10.2% (active)"}
{"smiles": "CCOC(=O)C1CCCN(C(=O)c2ccc(C)c(F)c2)CC1", "note": "(configuration not stated)", "activation": "-1.19%"}
{"smiles": "COc1ccc(NC(=O)CN(C)C(=O)c2ccc(COc3ccccc3)o2)cc1", "activation": "-0.54%"}
{"smiles": "CC(=O)Nc1cc(-c2ccc(N3CCN(C)CC3)cc2)cn2c(-c3ccc(F)cc3)cnc12", "activation": "0.23%"}
{"smiles": "O=C(Nc1ccc2oc(-c3ccc4ccccc4c3)nc2c1)c1cccs1", "activation": "14.3% (active)"}
{"smiles": "Cc1ccc(F)c(NC(=O)CCOc2ccccc2C)c1", "activation": "-0.86%"}
{"smiles": "O=C(COc1ccc2c(c1)CCC2)N1CCN(c2ccc(F)cc2)CC1", "activation": "0.92%"}
{"smiles": "Cc1ccc2[nH]cc(CCNC(=O)c3ccc([N+](=O)[O-])cc3)c2c1", "activation": "-2.01%"}
{"smiles": "CCNC(=O)C1(C)CCCN(C(=O)c2c(C)noc2C)C1", "note": "(configuration not stated)", "activation": "0.77%"}
{"smiles": "CSCCC(Nc1ccc(S(=O)(=O)N2CCOCC2)cc1[N+](=O)[O-])C(=O)OCC(=O)N(C(C)C)C(C)C", "note": "(configuration not stated)", "activation": "-3.39%"}
{"smiles": "N/C(=N\\OC(=O)c1ccc2c(c1)OCO2)c1ccc(Br)cc1", "activation": "0.57%"}
{"smiles": "CCCCc1ccc(S(=O)(=O)NC(=O)C2(C)CCN2C(=O)c2c(C)noc2C)cc1", "note": "(configuration not stated)", "activation": "-2.14%"}
{"smiles": "COCCN(CCOC)S(=O)(=O)c1ccc(C(=O)Nc2nc3c(s2)CCc2ccccc2-3)cc1", "activation": "15.6% (active)"}
{"smiles": "COc1ccc(NC(=O)C2=C(C)NC(=O)NC2c2ccccc2[N+](=O)[O-])cc1", "note": "(configuration not stated)", "activation": "-2.18%"}
{"smiles": "Cc1ccc(SCC(=O)N2CCN(c3ccc(F)cc3)CC2)cc1", "activation": "-0.3%"}
{"smiles": "CC(C)Oc1cc(F)ccc1-c1cc(C(=O)Nc2cccc(Cl)c2)[nH]n1", "activation": "0.52%"}
{"smiles": "O=C1CC(NNc2ccccc2)C(=O)N1c1cccc(Cl)c1", "note": "(configuration not stated)", "activation": "2.47%"}
{"smiles": "Cc1ccc(CCC(=O)Nc2ncc(Cc3cc(Cl)ccc3Cl)s2)o1", "activation": "10.3% (active)"}
{"smiles": "COc1ccc(C(CCNCc2ccccc2F)c2ccc(F)cc2)cc1", "note": "(configuration not stated)", "activation": "2.17%"}
{"smiles": "CC1(C(=O)NCc2cccc3ccccc23)CCN1Cc1ccc(-c2ccccc2)o1", "note": "(configuration not stated)", "activation": "-1.17%"}
{"smiles": "CCc1nc2c(OCCC3CCCCC3)cccn2c1N(C)C(=O)c1ccco1", "activation": "1.25%"}
{"smiles": "O=C(COC(=O)Cn1cnc2ccccc21)Nc1cccc2c1C(=O)c1ccccc1C2=O", "activation": "-2.17%"}
{"smiles": "CCc1nc2ccc(C(=O)NCc3ccc(OC)cc3)cn2c1N(CC)Cc1cccc(Br)c1", "activation": "-1.05%"}
{"smiles": "O=C(NCc1cccnc1)c1cc(C2CCCCN2C(=O)CCc2ccccc2)on1", "note": "(configuration not stated)", "activation": "-1.7%"}
{"smiles": "NC(N)=Nc1nc(-c2ccccc2)c2cc(Cl)ccc2n1", "activation": "9.69% (active)"}
{"smiles": "CCC(=O)c1ccc(OCC(=O)Nc2ccc(N3CCCCC3)cc2)cc1", "activation": "3.06%"}
{"smiles": "Cc1ccc(NC(=O)COc2ccc(/C=C3/NC(=O)NC3=O)cc2)cc1", "activation": "-1.81%"}
{"smiles": "O=C(NCCc1ccc(Cl)cc1Cl)c1cc([N+](=O)[O-])c[nH]c1=O", "activation": "-2.62%"}
{"smiles": "OC[C@@H]1CN(Cc2ccc3c(c2)OCO3)C[C@H](n2cnc3c(NCc4ccco4)ncnc32)O1", "activation": "0.72%"}
{"smiles": "CCc1ccc(CNC(=O)C2CC(=O)N(CCc3ccc(C)cc3)C2)cc1", "note": "(configuration not stated)", "activation": "-0.56%"}
{"smiles": "Cc1cccc(-c2cnc(C(O)c3cc(C)cc(C)c3)[nH]2)c1", "note": "(configuration not stated)", "activation": "-1.6%"}
{"smiles": "CC(=O)OC[C@@H]1CN(Cc2ccccc2)C[C@H](n2cnc3c(NCc4ccco4)ncnc32)O1", "activation": "-2.47%"}
{"smiles": "COCCCNc1ccn2nc(-c3ccc(CC(C)C)cc3)cc2n1", "activation": "1.85%"}
{"smiles": "CCOC(=O)c1ccc(NC(=O)c2nc[nH]c2C(=O)NCc2ccccc2)cc1", "activation": "8.44% (active)"}
{"smiles": "CCc1ccc(CN(C)C(=O)C2CCC(=O)N(Cc3cccc(OC)c3)C2)nc1", "note": "(configuration not stated)", "activation": "-1.43%"}
{"smiles": "Cc1ccccc1S(=O)(=O)NC(=O)C1(C)CCN1C(=O)C1(c2ccccc2)CCCC1", "note": "(configuration not stated)", "activation": "-0.26%"}
{"smiles": "Cn1nnnc1SCC(=O)Nc1sccc1C(N)=O", "activation": "0.49%"}
{"smiles": "Cc1ccccc1N/N=C/c1ccc(N2CCOCC2)cc1", "activation": "-1.27%"}
{"smiles": "CCN1CCC2(CC1)N=C(c1ccc(F)cc1)C(=S)N2C(=O)c1ccc(C)cc1", "activation": "11.5% (active)"}
{"smiles": "Cc1cc(NS(=O)(=O)c2ccc(NC(=O)c3cccc(OC(F)F)c3)cc2)nc(C)n1", "activation": "0.09%"}
{"smiles": "CCOCCC(=O)Nc1ccc2c(c1)c(=O)n(C)n2-c1ccc2ccccc2c1", "activation": "-1.1%"}
{"smiles": "CN(C)CCCOc1ccc(-c2ccc3nccn3c2)cn1", "activation": "-1.74%"}
{"smiles": "CCn1c(CNC(=O)c2ccco2)nnc1SCC(=O)Nc1cccc(F)c1", "activation": "2.05%"}
{"smiles": "O=C(Nc1nnc(Cc2ccccc2)s1)c1cnccn1", "activation": "-0.34%"}
{"smiles": "CCOC(=O)c1c(C)[nH]c(C(=O)NCCN2CCOCC2)c1C", "activation": "-1.01%"}
{"smiles": "COc1cccc(CNCCc2c[nH]c3ccccc23)c1OCc1ccccc1F", "activation": "10.3% (active)"}
{"smiles": "COc1ccccc1CNc1nc(Nc2ccccc2Cl)c2sccc2n1", "activation": "0.15%"}
{"smiles": "COc1ccc(OC)c(C(O)c2ncc(-c3cccc(C(F)(F)F)c3)[nH]2)c1", "note": "(configuration not stated)", "activation": "-1.84%"}
{"smiles": "CCSc1nnc(-c2cc3c(s2)-c2ccccc2CC3)o1", "activation": "-0.34%"}
{"smiles": "COc1ccc(NC(=O)CN(C)C(=O)c2cc(-c3ccc(C)o3)nc3ccccc23)cc1", "activation": "-0.83%"}
{"smiles": "CC(C)(C)CC(=O)Nc1nc(C(N)Cc2ccc(C(F)(F)F)cc2)cs1", "note": "(configuration not stated)", "activation": "9.49% (active)"}
{"smiles": "COc1ccc(NC(=O)C2(C)Cc3c(-c4cccc(NC(C)=O)c4)ccnc3O2)cc1OC", "note": "(configuration not stated)", "activation": "-2.08%"}
{"smiles": "O=C(Nc1ccc(N2CCOCC2)cc1)c1cccc2c(-c3ccc(F)c(F)c3)coc12", "activation": "3.52%"}
{"smiles": "CCN(c1ccccc1)S(=O)(=O)c1ccc(C(=O)Nc2nccs2)cc1", "activation": "8.9% (active)"}
{"smiles": "COc1ccc(-c2csc(C(O)c3cccc(Cl)c3)n2)cn1", "note": "(configuration not stated)", "activation": "-0.23%"}
{"smiles": "Cc1noc(C)c1-c1ccc(C(=O)NCc2ccncc2)c2occc12", "activation": "-0.03%"}
{"smiles": "COc1ccc(-c2cc(NC=O)c3ncc(-c4ccccc4)n3c2)cc1OC", "activation": "21.5% (active)"}
{"smiles": "Cc1cc(-c2nc(C)c(-c3nnc(SCC(=O)Nc4ccccc4)n3C)s2)no1", "activation": "-2.39%"}
{"smiles": "CCc1nnc(NC(=O)CSCc2cc(=O)n3cc(C)sc3n2)s1", "activation": "-1.4%"}
{"smiles": "CCN(C(=O)COC(=O)c1ccc(COc2ccc3c(C)cc(=O)oc3c2)cc1)C1CCS(=O)(=O)C1", "note": "(configuration not stated)", "activation": "-3.78%"}
{"smiles": "CC1CCN(C(=S)c2ccc(-c3ccc(Cl)cc3Cl)o2)CC1", "activation": "2.82%"}
{"smiles": "CCCCOc1ccc(NC(=O)CSCC(=O)OCC)cc1", "activation": "0.02%"}
{"smiles": "CCCS(=O)(=O)NC(=O)C1(C)CCN(C(=O)c2sccc2C)C1", "note": "(configuration not stated)", "activation": "-0.75%"}
{"smiles": "CCOC(=O)c1c(-c2ccc(C)cc2C)csc1NC(=O)CSc1nnnn1C", "activation": "14.8% (active)"}
{"smiles": "COC(=O)c1sccc1NC(=O)c1cc(OC)c(OC)c(OC)c1", "activation": "10.6% (active)"}
{"smiles": "Cc1ccc(NC(=O)NC(=O)N(C2CCCCC2)S(=O)(=O)c2ccccc2)cc1", "activation": "9.21% (active)"}
{"smiles": "COC(=O)c1ccc(S(=O)(=O)N2CCC(c3nc4ccccc4o3)CC2)cc1", "activation": "-0.95%"}
{"smiles": "COc1ccc(C(=O)OCC(=O)N2CC(=O)Nc3ccccc32)cc1Br", "activation": "0.65%"}
{"smiles": "CC(=O)Nc1cc(-c2ccccc2F)cn2c(-c3cccc(C(F)(F)F)c3)cnc12", "activation": "22.5% (active)"}
{"smiles": "CCOc1ccc(/C=N/NC(=O)C(C)Sc2ccccn2)cc1OCC", "note": "(configuration not stated)", "activation": "2.39%"}
{"smiles": "COc1cc(NC(=O)c2ccccc2)c(OC)cc1NC(=O)Cc1ccccc1", "activation": "-1.99%"}
{"smiles": "CCOC(=O)c1c(-c2ccccc2)oc2cc(Br)c(O)c(C=O)c12", "activation": "48% (active)"}
{"smiles": "Cc1ccccc1OCC(=O)Nc1nc(C)c(C(=O)N(C)C)s1", "activation": "-2.42%"}
{"smiles": "CC1(C(=O)Nc2cccc(Oc3ccccc3)c2)CCN1Cc1ccccc1Cl", "note": "(configuration not stated)", "activation": "-1.51%"}
{"smiles": "O=C(/C=C/c1ccccc1)Nc1nnc(SCC(=O)c2ccc3ccccc3c2)s1", "activation": "-0.51%"}
{"smiles": "O=C(c1cc2cc(F)ccc2[nH]1)N1CCN(c2ccc(F)cc2)CC1", "activation": "9.41% (active)"}
{"smiles": "O=C(CN1CCCC1)Nc1sc2c(c1C(=O)Nc1ccccc1)CCCC2", "activation": "-3.19%"}
{"smiles": "CCN(CC)S(=O)(=O)c1ccc(C)c(NC(=O)COc2ccc(Br)cc2Cl)c1", "activation": "13.4% (active)"}
{"smiles": "CCN(C(=O)CSc1nnc(-c2ccncc2)o1)c1ccccc1", "activation": "0.57%"}
